The record followed here is PubChem BioAssay (NCATS).

Results filed as inconclusive are left out. Unmarked numbers belong to inactive results. Active and inactive are the calls of the source. Calls follow the shape of the dose curve; as a rule, active = well fitted curve in the direction sought with a large enough effect; inconclusive = small, poorly fitted or top-dose-only effect, or another doubt; inactive = no such curve, though single readings can be large; an effect the other way counts as inactive or inconclusive. Positions of bridges follow the written chain, without caps; N, C: chain ends. Non-standard residues stand in square brackets, D forms with d. Residues, ends and D or L forms follow the SMILES beside them. ξ: configuration not given here. *: point of attachment. Octanoyl(6-Me) = CCC(C)CCCCC(=O)*; ξThr(3R) = C[C@@H](O)C(N)C(=O)O; dDab = NCC[C@@H](N)C(=O)O; Dab = NCC[C@H](N)C(=O)O

The nature of assay [1]: Quantitative High-Throughput drug screen in 47 multiple myeloma cell lines against the NCATS MIPE library collection: Karpas620_DSMZ cell viability assay (AID 1918959). Also: nearly all actives have a fitted effect of over 30% in size. Summed up:
(§1)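 We plated 500 myeloma cells per well, pinned in MIPE 4.0 compounds, and incubated for 48 hours at 37C. ATP was then quantified with CellTiter-Glo, with DMSO and media-only wells defining 100% and 0%.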

Assay [2] is described as follows: Quantitative High-Throughput drug screen in 47 multiple myeloma cell lines against the NCATS MIPE library collection: KMM1_JCRB cell viability assay (AID 1918960). Also: nearly all actives have a fitted effect of over 30% in size. Summed up:
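CellTiter-Glo luminescence after 48 h exposure gives viability, scaled between DMSO-only (100%) and media-only (0%) controls. Library compounds are pinned onto 500 myeloma cells per well, incubated at 37C with 5% CO2.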

A short description of assay [3]: Quantitative High-Throughput drug screen in 47 multiple myeloma cell lines against the NCATS MIPE library collection: KHM11_PLB cell viability assay (AID 1918962). Also: nearly all actives have a fitted effect of over 35% in size. Summed up:
as §1

Assay [4] is described as follows: Quantitative High-Throughput drug screen in 47 multiple myeloma cell lines against the NCATS MIPE library collection: JIM1_ECACC cell viability assay (AID 1918964). Summed up: (§2)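 Primary qHTS used for cherry-picking: cells at 500/well, library compounds for 48 h (37C, 5% CO2), luminescent ATP assay.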
Assay [5] is described as follows: Quantitative High-Throughput drug screen in 47 multiple myeloma cell lines against the NCATS MIPE library collection: INA6_PLB cell viability assay (AID 1918965; also: nearly all actives have a fitted effect of over 55% in size). The essentials:
(§3)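 Viability readout: CellTiter-Glo luminescence following 5 min room-temperature incubation with reagent. Prior exposure: 48 h, 37C, humidified 5% CO2, 500 cells per well.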

A short description of assay [6]: Quantitative High-Throughput drug screen in 47 multiple myeloma cell lines against the NCATS MIPE library collection: H1112_PLB cell viability assay (AID 1918967; also: nearly all actives have a fitted effect of over 30% in size). The essentials:
as §2

Assay [7] in a line: Quantitative High-Throughput drug screen in 47 multiple myeloma cell lines against the NCATS MIPE library collection: KMS12PE_JCRB cell viability assay (AID 1918972). Also: nearly all actives have a fitted effect of over 30% in size. The essentials: as §3
The nature of assay [8]: Quantitative High-Throughput drug screen in 47 multiple myeloma cell lines against the NCATS MIPE library collection: KMS20_JCRB cell viability assay (AID 1918973). Also: nearly all actives have a fitted effect of over 45% in size. Summed up: as §2
The nature of assay [9]: Quantitative High-Throughput drug screen in 47 multiple myeloma cell lines against the NCATS MIPE library collection: NCIH929_DSMZ cell viability assay (AID 1918978). Also: nearly all actives have a fitted effect of over 35% in size. Summed up: (§4)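 Cells were exposed to library compounds for 48 hours, after which ATP was measured by CellTiter-Glo. Signal was taken as median relative luminescence units.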
Assay [10] is described as follows: Quantitative High-Throughput drug screen in 47 multiple myeloma cell lines against the NCATS MIPE library collection: OCIMY1_PLB cell viability assay (AID 1918979). Also: nearly all actives have a fitted effect of over 35% in size. The essentials:
as §4

A short description of assay [11]: Quantitative High-Throughput drug screen in 47 multiple myeloma cell lines against the NCATS MIPE library collection: JIM3_ECACC cell viability assay (AID 1918963; also: nearly all actives have a fitted effect of over 35% in size). The essentials:
as §1

Assay [12] is described as follows: Quantitative High-Throughput drug screen in 47 multiple myeloma cell lines against the NCATS MIPE library collection: Karpas25_ECACC cell viability assay (AID 1918968; also: nearly all actives have a fitted effect of over 35% in size). The essentials: as §2
A short description of assay [13]: Quantitative High-Throughput drug screen in 47 multiple myeloma cell lines against the NCATS MIPE library collection: KMS12BM_JCRB cell viability assay (AID 1918971). Also: nearly all actives have a fitted effect of over 35% in size. The essentials:
(§5)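 Luminescent ATP measurement with CellTiter-Glo gives viability, scaled between DMSO-only wells (100%) and media-only wells (0%). Cells, 500 per well, faced library compounds for 48 hours at 37C.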

The nature of assay [14]: Quantitative High-Throughput drug screen in 47 multiple myeloma cell lines against the NCATS MIPE library collection: KMS26_JCRB cell viability assay (AID 1918975). Also: nearly all actives have a fitted effect of over 45% in size. Summed up:
as §5

Assay [15] in a line: Quantitative High-Throughput drug screen in 47 multiple myeloma cell lines against the NCATS MIPE library collection: JJN3_DSMZ cell viability assay (AID 1918966; also: nearly all actives have a fitted effect of over 50% in size). The essentials:
as §2

The nature of assay [16]: Quantitative High-Throughput drug screen in 47 multiple myeloma cell lines against the NCATS MIPE library collection: KMS27_JCRB cell viability assay (AID 1918970). Also: nearly all actives have a fitted effect of over 30% in size. As to conditions: KMS27 myeloma cells, CellTiter-Glo ATP viability, 48 h; viability (% of DMSO): at 45.8 µM (top of the series). Summed up: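 CellTiter-Glo luminescence after 48 h drug exposure at 37 °C; 500 cells/well, 1536-well format, pin-tool compound addition; DMSO = 100%, media-only = 0% viability.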

Assay [17] in a line: Quantitative High-Throughput drug screen in 47 multiple myeloma cell lines against the NCATS MIPE library collection: MMM1_PLB cell viability assay (AID 1918976). Also: nearly all actives have a fitted effect of over 35% in size. The essentials:
as §4

A short description of assay [18]: Quantitative High-Throughput drug screen in 47 multiple myeloma cell lines against the NCATS MIPE library collection: MOLP8_DSMZ cell viability assay (AID 1918977). Also: nearly all actives have a fitted effect of over 45% in size. Summed up: as §4
Assay [19] in a line: Quantitative High-Throughput drug screen in 47 multiple myeloma cell lines against the NCATS MIPE library collection: KMS21BM_JCRB cell viability assay (AID 1918974). As to conditions: ATP luminescence, 48 h; viability: at 45.8 µM (top of the series). The essentials:
as §2
Potency is read from the fitted curve at half-maximal effect.

On to `C[C@H](CCC(=O)O)[C@H]1CCC2C3C[C@H](O)[C@@H]4C[C@H](O)CC[C@]4(C)C3CC[C@@]21C` (stereo not given in full), for which the Potency entry in assay [1], in assay [2], in assay [3], in assay [4], in [5] and in assay [6] was “inactive” each time. Also, the Potency entry in [7], in assay [8], in assay [9] and in assay [10] was “inactive” throughout.

With `CCCCCCCCCCCCc1ccc(S(=O)(=O)Nc2nncs2)cc1`, the Potency entry in assay [1], in assay [2], in assay [11], in assay [5], in [6] and in [12] was “inactive” throughout. In addition, the Potency entry in [13], in assay [14] and in assay [9] was “inactive” each time.

`NC[C@H]1O[C@H](O[C@H]2[C@@H](O)[C@@H](O[C@H]3O[C@H](CO)[C@@H](O)[C@H](N)[C@@H]3O)[C@H](N)C[C@@H]2N)[C@H](N)C[C@H]1O`: the Potency entry in assay [1], in assay [2], in assay [11], in assay [6], in assay [12] and in assay [16] was “inactive” each time. Also, the Potency entry in assay [8], in assay [14], in assay [9] and in assay [10] was “inactive” throughout. The Potency in assay [15] was 1.87 µM (active); in assay [17], 2.09 µM (active).

Regarding `N=c1ccn2c(n1)O[C@H]1[C@@H](O)[C@@H](CO)O[C@H]12`, the Potency in [1] was 16.6 µM (active); in assay [2], 10.5 µM (active); in [5] it was 4.18 µM (active); in assay [16], 5.9 µM (active); in [13], 0.059 µM (active); in assay [7], 11.8 µM (active). In assay [9], the Potency was 16.6 µM (active). Besides, the Potency result in assay [11], in assay [4], in [15] and in assay [14] was “inactive” throughout.

For `CC(C(C)N1CC(=O)NC(=O)C1)N1CC(=O)NC(=O)C1` (stereo not given), the Potency result in assay [1], in assay [2], in [3], in [11], in [6] and in assay [12] was “inactive” in each case. Besides, the Potency result in assay [8] and in [9] was “inactive” each time. Further, the Potency was 0.59 µM (active) in [13], 1.32 µM (active) in assay [7] and 0.0105 µM (active) in [18].

Consider `Oc1cc(-c2nc(-c3ccccc3)[nH]c2-c2ccncc2)ccc1Cl`, for which the Potency is 5.9 µM (active) in [1]; 1.87 µM (active) in [2]; 1.18 µM (active) in assay [3]; 20.9 µM (active) in assay [11]; 18.7 µM (active) in assay [15]; 2.64 µM (active) in [16]. In addition, the Potency in [13] is 20.9 µM (active); in [7], 14.8 µM (active); in [19], 3.32 µM (active); in assay [17], 18.7 µM (active); in [18] it was 16.6 µM (active); in [9], 3.72 µM (active). Moreover, the Potency in assay [10] is 10.5 µM (active).

For `C[C@H](NC(=O)C(C#N)=Cc1cccc(Br)n1)c1ccccc1`, the Potency in assay [1] was 11.8 µM (active); in assay [2] it was 10.5 µM (active); in [3], 2.09 µM (active); in assay [11], 2.09 µM (active); in assay [15], 4.18 µM (active); in assay [6], 2.35 µM (active). The Potency was 2.09 µM (active) in assay [12]; 13.2 µM (active) in [16]; 4.69 µM (active) in assay [13]; 2.35 µM (active) in [14]; 7.43 µM (active) in assay [17]; 2.35 µM (active) in [18]. Moreover, the values for the Potency in [9] and in assay [10] were 1.66 µM (active) and 7.43 µM (active), respectively.

As to `C[N+](C)([O-])CCNc1ccc(NCC[N+](C)(C)[O-])c2c1C(=O)c1c(O)ccc(O)c1C2=O`, the Potency entry in [1], in assay [2], in assay [11], in [6], in assay [16] and in [7] was “inactive” in each case. In [9], the Potency result was “inactive”. The Potency in [5] is 16.6 µM (active).

For `O=C1NC(=O)[C@@H](c2cn3c4c(cccc24)CCC3)[C@H]1c1c[nH]c2ccccc12`, the Potency in assay [1] is 0.0743 µM (active); in assay [2], 0.105 µM (active); in assay [11], 0.118 µM (active); in assay [4] it was 0.0469 µM (active); in [5], 0.209 µM (active); in assay [15] it was 16.6 µM (active). Further, the Potency is 1.66 µM (active) in assay [6]; 0.833 µM (active) in assay [12]; 0.0833 µM (active) in assay [16]; 0.209 µM (active) in assay [13]; 0.148 µM (active) in [7]; 0.105 µM (active) in assay [8]. For the same compound, the Potency in [9] is 11.8 µM (active).

Take `CC(C)(C)[N+]([O-])=Cc1ccc(S(=O)(=O)O)cc1S(=O)(=O)O`: the Potency entry in [1], in [2], in assay [11], in [4], in assay [15] and in [6] was “inactive” each time. In addition, the Potency entry in assay [12], in [16], in [14], in [18], in assay [9] and in [10] was “inactive” throughout.

In the case of `C[C@]12C=CC(=O)N[C@@H]1CC[C@H]1[C@H]3CC[C@@H](C(=O)Nc4cc(C(F)(F)F)ccc4C(F)(F)F)[C@@]3(C)CC[C@@H]12`, the Potency entry in assay [1], in assay [2], in [3], in assay [11], in assay [16] and in assay [7] was “inactive” in each case. Also, the Potency entry in assay [10] was “inactive”. Also, the Potency was 18.7 µM (active) in [15], 13.2 µM (active) in [6], 11.8 µM (active) in assay [12] and 20.9 µM (active) in assay [13].

For the compound `O=C1c2c(O)cccc2[C@@H]([C@@H]2O[C@H](CO)[C@@H](O)[C@H](O)[C@H]2O)c2cc(CO)cc(O)c21`, the Potency entry in [1], in assay [2], in [11], in assay [6], in [12] and in assay [16] was “inactive” in each case. Further, the Potency entry in assay [13], in [7], in [8], in assay [14], in assay [18] and in [9] was “inactive” throughout. Further, the Potency entry in assay [10] was “inactive”.

Turning to `CCC(C)CCCCC(=O)N[C@@H](CCN)C(=O)NC(C(=O)N[C@H](CCN)C(=O)N[C@@H]1CCNC(=O)C([C@@H](C)O)NC(=O)[C@@H](CCN)NC(=O)[C@@H](CCN)NC(=O)[C@@H](CC(C)C)NC(=O)[C@H](Cc2ccccc2)NC(=O)[C@H](CCN)NC1=O)[C@@H](C)O` (stereo partly drawn) ({Octanoyl(6-Me)}-[Dab][ξThr(3R)][dDab][dDab][Dab]F[dL][dDab][dDab][ξThr(3R)]; lactam 4-C), the Potency entry in assay [1], in assay [2], in [11], in assay [4], in assay [15] and in [6] was “inactive” each time. The Potency result in [16], in [7], in [8], in assay [18], in assay [9] and in [10] was “inactive” throughout.

In the case of `C[C@H](NC(=O)[C@@H](O)c1cc(F)cc(F)c1)C(=O)N[C@@H]1C(=O)N(C)c2ccccc2-c2ccccc21`, the Potency result in assay [1], in assay [2], in assay [3], in [5], in [15] and in assay [12] was “inactive” in each case. The Potency entry in assay [7], in [8], in assay [18] and in assay [10] was “inactive” throughout. For the same compound, the Potency in assay [6] is 14.8 µM (active).
